Among the data in PubChem BioAssay (NCI) are growth inhibition values, retold here.

Structures are written as SMILES. This is part of a sample that, as a whole, favours compounds with a hit. Of some 79,000 tested, about 15% had one in any assay. Values without a mark were called inactive. Calls of active or inactive are those of the source. No stated cut-off is given here; in the data, active means growth inhibition above about 70%; inactive means the rest.

Test [1] can be described thus: NCI Yeast Anticancer Drug Screen. Data for the rad50 strain (AID 155).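 Further: 0% = growth of vehicle-only cultures of the same strain.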 The following applies: S. cerevisiae rad50 strain growth inhibition; at 50.0 µM; hits give high values. The method, boiled down:
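Vehicle-treated cultures provide the reference for the growth inhibition reported for compound-exposed, repair-deficient yeast.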

Test [2] can be described thus: NCI Yeast Anticancer Drug Screen. Data for the mec2-1 strain (AID 157). The following applies: S. cerevisiae mec2-1 strain, at 50.0 µM, hits give high values. The method, boiled down:
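Yeast mec2-1 mutant treated with compound. Readout: growth inhibition vs vehicle controls.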

Test [3] can be described thus: NCI Yeast Anticancer Drug Screen. Data for the sgs1 mgt1 strain (AID 161).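 Further: 0% = growth of cultures given vehicle only.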 As to conditions: S. cerevisiae sgs1 mgt1 strain, at 50.0 µM, hits give high values. The method, boiled down:
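Mutant yeast exposed to compound; growth scored against vehicle-only wells.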

The nature of test [4]: NCI Yeast Anticancer Drug Screen. Data for the cln2 rad14 strain (AID 165).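 Further: 0% = growth equal to vehicle treated cultures.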 As to conditions: S. cerevisiae cln2 rad14 strain, at 50.0 µM, hits give high values. The method, boiled down:
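cln2 rad14 yeast strain; compound exposure; growth inhibition read vs vehicle controls.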

Test [5] is described as follows: NCI Yeast Anticancer Drug Screen. Data for the bub3 strain (AID 167). The following applies: S. cerevisiae bub3 mutant strain, at 50.0 µM, hits give high values. The method, boiled down: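 Mutant yeast screening strain plus compound; vehicle-treated cultures serve as the 0% inhibition reference.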
Test [6] in a line: NCI Yeast Anticancer Drug Screen. Data for the mlh1 rad18 strain (AID 175). The following applies: S. cerevisiae mlh1 rad18 strain growth inhibition; at 50.0 µM; hits give high values. The method, boiled down:
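Yeast w/ defined DNA-repair lesions; compound exposure; growth vs vehicle controls → % inhibition.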

As for `O=c1c2c(no[n+]2[O-])c2ccccc2n1-c1ccccc1`, the growth inhibition in test [1] is 96.7% (active); in test [2] it was 66%; in test [3], 92.4% (active); in test [4], 86% (active); in test [5], 97.2% (active); in test [6] it was 96% (active).
Consider `[Cl][Pt+2][Cl].[NH-]c1ccc(CC(=O)O)cc1[NH-]`, for which the growth inhibition in test [1] is 48.4%; in test [2], 7.1%; in test [3], 23.4%; in test [4], 39.8%; in test [5] it was -11.1%; in test [6], -4.2%.
On to `CC1(C)CC(C2=NCCO2)CC(C)(C)N1`, for which the growth inhibition in test [1] is -43.7%; in test [2], -29.2%; in test [3], -39.3%; in test [4], -6.45%; in test [5], 15.2%; in test [6] it was -31.1%.
With `CC(=O)Oc1ccc(OC(C)=O)c2c(OC(C)=O)ccc(OC(C)=O)c12`, the growth inhibition is 0.45% in test [1]; 2.15% in test [2]; 1.55% in test [3]; -10.3% in test [4]; 53.8% in test [5]; -6.8% in test [6].
On to `COC(=O)C(C(=O)C(=O)Nc1c(Cl)cc([N+](=O)[O-])cc1Cl)c1nc2cc(C)c(C)cc2[nH]c1=O` (stereo not drawn), for which the growth inhibition in test [1] is 16.6%; in test [2] it was 3.1%; in test [3], 20.8%; in test [4] it was 14.3%; in test [5] it was -4.85%; in test [6] it was -9.75%.
For the molecule `CC(C)CCCC(C)C1CCC2C3CCC4CC(=O)/C(=C\O)CC4(C)C3CCC12C` (stereo not drawn), the growth inhibition was 70.3% (active) in test [1]; 51.5% in test [2]; 79.4% (active) in test [3]; 38.6% in test [4]; 25.6% in test [5]; 67.2% in test [6].
In the case of `c1ccc2c(c1)ccc1c3ccccc3ncc21`, the growth inhibition in test [1] is 62.8%; in test [2], 27.8%; in test [3] it was 32.6%; in test [4], 35.5%; in test [5] it was 0.75%; in test [6], 23.1%.
For `N#CCCNC(CC(=O)O)C(=O)O` (stereo not drawn), the growth inhibition in test [1] was 10.7%; in test [2], 1.55%; in test [3], 14.4%; in test [4] it was -13.2%; in test [5], 0.5%; in test [6], -4.85%.
Regarding `COc1cccc(/C(Cl)=C(\C=O)c2cccc(OC)c2)c1`, the growth inhibition in test [1] was 12.8%; in test [2], 19.1%; in test [3], 2.2%; in test [4] it was 10.7%; in test [5], 34%; in test [6], -10.1%.
As for `CNc1ccc(Cl)cc1S(=O)(=O)c1ccccc1[N+](=O)[O-]`, the growth inhibition in test [1] is 3.2%; in test [2] it was 16.4%; in test [3], 24.8%; in test [4], 23.3%; in test [5], 5.65%; in test [6], -7.05%.
Turning to `C[N+](C)(Cc1cccc(Cl)c1)c1nnn[n-]1`, the growth inhibition is -9.75% in test [1]; -18.9% in test [2]; -7.05% in test [3]; -22.6% in test [4]; -7.4% in test [5]; -9.5% in test [6].
As to `O=CN(c1ccccc1)c1ccccc1`, the growth inhibition in test [1] is 3.8%; in test [2] it was -2.4%; in test [3], -2.7%; in test [4], -15.4%; in test [5] it was -4.55%; in test [6], -23.6%.
For the molecule `O=[N+]([O-])c1cccc(CO)c1`, the growth inhibition in test [1] is -9.75%; in test [2] it was 17.1%; in test [3], -1.15%; in test [4], 8.6%; in test [5] it was -7.35%; in test [6], -5.7%.
On to `CCOP(C)(=O)/C(Cc1ccc(OC)c(OC)c1)=N\O` (stereo not drawn), for which the growth inhibition in test [1] is -21.4%; in test [2], -22.8%; in test [3] it was -14.8%; in test [4], 10.4%; in test [5] it was 23%; in test [6], -17.2%.
Consider `Cc1cn(C2CC3[O][Sn]([c]4ccccc4)([c]4ccccc4)[O]CC3O2)c(=O)[nH]c1=O` (stereo not drawn), for which the growth inhibition in test [1] is 8.65%; in test [2] it was 35.8%; in test [3], 16.6%; in test [4], 7.6%; in test [5], 13.2%; in test [6] it was 47%.
Take `O=[N+]([O-])c1ccc(OCC#CCOc2ccc([N+](=O)[O-])c(C(F)(F)F)c2)cc1C(F)(F)F`: the growth inhibition in test [1] is 31.4%; in test [2], -13.6%; in test [3], -0.2%; in test [4], 4.65%; in test [5], -2.3%; in test [6] it was -3.75%.
For the molecule `N#C/C(=C\c1c(Cl)cccc1Cl)c1ccc([N+](=O)[O-])cc1`, the growth inhibition in test [1] is 7.65%; in test [2], -0.2%; in test [3], 16%; in test [4], -4.45%; in test [5] it was 48.8%; in test [6], 5.1%.
Consider `CCc1nc2c(N)ncnc2o1`, for which the growth inhibition in test [1] was -1.45%; in test [2], -1.5%; in test [3] it was -3.3%; in test [4], -37.3%; in test [5] it was -19.8%; in test [6] it was 11.4%.
